A selection: hits, their analogues and other compounds. The true share with any hit is near 2.4%.
D2 ag-1: D2 dopamine receptor (human) agonism | P14416 | HEK293 T-REx D2 cells, calcium flux agonist mode | activation, % at 2 µM | actives 0.53% (n = 340,000) | AID 485358;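 active = activation over 3 SD above normal in the single-dose calcium agonist read, cut at about 30% in these data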; also: 0% is about no effect
Target sequence (P14416 whole entry, looked up): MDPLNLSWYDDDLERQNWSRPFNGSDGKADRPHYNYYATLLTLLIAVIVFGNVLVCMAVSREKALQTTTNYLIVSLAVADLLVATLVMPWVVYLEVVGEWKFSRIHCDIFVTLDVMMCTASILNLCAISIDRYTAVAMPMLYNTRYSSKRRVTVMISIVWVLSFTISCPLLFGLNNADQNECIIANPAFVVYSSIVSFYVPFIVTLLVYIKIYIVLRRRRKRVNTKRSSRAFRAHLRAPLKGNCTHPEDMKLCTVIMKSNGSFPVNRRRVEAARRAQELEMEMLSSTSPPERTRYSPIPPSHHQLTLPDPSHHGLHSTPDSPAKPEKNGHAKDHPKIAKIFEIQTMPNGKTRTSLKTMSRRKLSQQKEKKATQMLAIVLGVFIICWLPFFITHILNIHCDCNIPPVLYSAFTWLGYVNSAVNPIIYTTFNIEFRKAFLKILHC
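Agonism is scored from calcium flux in a force-coupled, inducible HEK293 cell line expressing D2, read kinetically for 180 s after compound addition against dopamine controls.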
D2 PAM-1: D2 dopamine receptor (human) potentiation; HEK293 T-REx D2, calcium flux, EC20 dopamine potentiation; actives 0.34% (n = 340,000); P14416; potentiation, % at 10 µM; AID 485347;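 active = potentiation over 3 SD above the plate norm, cut at about 30% in these data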; also: 0% is about no effect
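Potentiation of an EC20 dopamine calcium response is measured in a force-coupled, tetracycline-inducible Hek293 Trex D2 line. Compound-only kinetic reads over 180 s flag agonists before dopamine addition.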
D2 ag-2: activates the human D2 dopamine receptor; DiscoveRx PathHunter D2 beta-arrestin, luminescence, 90 min; 100% = 57 uM dopamine signal; activation, % (no concentration beside the values); actives 0.084% (n = 360,000); in the data active = activation above about 40%; inconclusive = between about 15% and that limit
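Agonist mode: compounds alone added to overnight-plated D2 PathHunter cells for 90 min at 37 C, with 57 uM final dopamine (EC100) defining full response. Beta-arrestin recruitment detected by chemiluminescent reagent, read after 1 h at ambient temperature.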
D2 antagonist: antagonizes the human D2 dopamine receptor; P14416; inhibition, % at 10 µM; actives 2% (n = 340,000); HEK293 TREx D2 cells, calcium flux, dopamine EC80; in the data active = inhibition above about 30%; inactive = below that, where a call was filed; also: 0% is about no effect
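Measurement of antagonist activity uses fluorescent calcium dye in inducible HEK293 T-REx D2 cells: 10 s baseline, compound addition with 180 s read, EC80 dopamine addition with a further 180 s read.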
D2 PAM-2: human D2 receptor positive allosteric modulation. P14416. DiscoveRx D2 beta-arrestin cells, luminescence, 90 min; 100% = 57 uM dopamine signal. potentiation, % (test concentration not listed). actives 0.23% (n = 360,000). AID 624464; in the data active = potentiation above about 50%; inconclusive = mostly about 30% to 49%
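D2 cells co-treated with compound plus 50 nM dopamine (EC20) for 90 min at 37 deg C to detect potentiation. Beta-arrestin recruitment was read as enzyme-fragment luminescence after 1 h at ambient temperature. Full response was set by 57 uM dopamine.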
* hit, by the source's call; ? = inconclusive; / = not tested or not shown.

SMILES	D2 ag-1	D2 PAM-1	D2 ag-2	D2 antagonist	D2 PAM-2
O=C(CSc1nc(-c2ccc(F)cc2)[nH]c1-c1ccc(F)cc1)Nc1ccc2c(c1)OCO2	-1	-12	/	/	/
COC(=O)c1ccsc1NC(=O)CSc1nnnn1-c1ccccc1SC	0	37*	1	-1	-4
CCn1nnnc1-c1ccc(OC)c(S(=O)(=O)Nc2ccc(C)c(C)c2)c1	0	-2	2	-18	-19
COC(=O)[C@H]1C[C@H](O)CN1S(=O)(=O)c1ccc(Br)cc1F	/	/	-2	/	0
COc1ccc2oc(C(=O)OCC(=O)Nc3cccc(S(=O)(=O)N4CCOCC4)c3)c(C)c2c1	1	2	3	-4	-1
CCc1cc(=S)n2c([nH]c3ccccc32)c1C#N	1	32*	2	12	5
N#C/C(=C\c1ccc(-c2ccc(F)cc2)o1)C(=O)Nc1nc(-c2cccs2)cs1	0	-2	-6	5	-38
COCCCNC(=O)CSC1=Nc2ccccc2C2=NC(CCC(=O)NCc3ccccc3OC)C(=O)N12 (stereo not given)	/	-3	/	/	/
O=C(NNC(=S)Nc1cccc(C(F)(F)F)c1)c1ccncc1	/	/	-5	/	-27
O=C(N/N=C/c1ccsc1)c1ccccn1	0	-9	-5	39*	-5
COc1ccc(N2CCN(C(=O)CN3C(=O)NC4(CCCCCC4)C3=O)CC2)cc1	/	/	-4	/	-2
CCOc1ccc(NC(=O)c2ccc(NS(=O)(=O)c3cccs3)cc2)cc1	0	-6	-12	-10	0
O=C(COc1ccc(Br)cc1)NCCNC(=O)c1ccncc1	0	-11	-8	47*	-16
Cc1ccc(CN2C3CCCC2CC(NC(=O)c2ccc(F)cc2)C3)cc1 (stereo not given)	0	-21	-2	92*	-18
Cc1sc2nc(CSCC(=O)NC3(C#N)CCCCC3)[nH]c(=O)c2c1C	1	17	-1	-11	-1
Cc1ccc(C(=O)Sc2cccccc2=O)cc1	4	7	-7	37*	-15
Cc1ccc(S(=O)(=O)NNC(=O)c2ccoc2C)cc1	0	-8	-2	-1	-8
COc1cccc(NC(=O)CN(C)C(=O)CC(NC(=O)c2ccccc2Cl)c2ccccc2)c1 (stereo not given)	0	-22	-1	32*	-5
Clc1ccc(Nc2ncnc3ccc(Br)cc23)cc1	2	-6	1	34*	-18
O=C(Nc1cccc(F)c1)NC1CCN(Cc2ccccc2)CC1	0	-29	-3	89*	-18
CCNC(=O)c1ccccc1SCc1ccccc1	-1	10	3	14	0
O=C(OCC(=O)N1CCN(c2ccccc2)CC1)c1cccc([N+](=O)[O-])c1	-2	-17	-4	30*	-9
COc1ccc(-c2c(-c3cc(OC)cc(OC)c3)n(C)c3ccc(-c4ccc5cc[nH]c5c4)cc23)cc1	/	/	-3	/	-9
COc1ccc(OC)c(CCNC(=O)c2cc3c(s2)-c2c(C)cccc2OC3)c1	0	-17	/	/	/
N#C/C(=C\c1ccc(N2CCOCC2)o1)C(=O)NCCc1ccccc1	21	3	6	46*	-7
SMILES	D2 ag-1	D2 PAM-1	D2 ag-2	D2 antagonist	D2 PAM-2
O=C(Cn1c(=O)n(-c2ccc(Cl)cc2)c(=O)c2c3c(sc21)CCCCC3)Nc1cccc(Cl)c1	0	7	/	/	/
O=C(CNc1ccccc1)N/N=C/c1ccc2c(c1)OCCO2	0	-3	2	0	6
N#Cc1c(F)cccc1N1CCN(Cc2ccc3c(c2)OCO3)CC1	7	-35	-4	85*	-19
CN(Cc1c(C(=O)N/N=C/c2ccc(F)cc2)nnn1-c1nonc1N)C1CCCCC1	-1	-8	-3	10	-1
O=C(NCCCN1CCCC1=O)c1cccc(S(=O)(=O)N2CCCCC2)c1	0	3	8	38*	-1
O=C(O)c1ccc(N2CCCS2(=O)=O)cc1	0	-1	-2	34*	5
Cc1nc2ccccc2c(=O)n1CCCO	-1	-18	-5	32*	-12
Cc1noc(C)c1S(=O)(=O)N1CCC(C(=O)Nc2ccccn2)CC1	0	34*	-2	3	15
CC(C)Cc1ccc(C(C)C(=O)Nc2ccc(O)cc2)cc1 (stereo not given)	19	-8	5	39*	3
O=C(NCC(c1ccco1)N1CCCC1)c1cn(-c2ccccc2)nc1-c1ccc(F)cc1 (stereo not given)	-1	-22	-4	76*	-49
CCC1CN(C(=O)N2CCC(C(=O)NCCc3ccc(Cl)cc3)CC2)c2ccccc2O1 (stereo not given)	-1	-2	/	/	/
Cc1cc(C)c2ccc(N)nc2c1O	1	-6	0	-14	-11
Cc1ccc(/C=N\NC(=O)c2ccc3c(c2)OCO3)o1	0	-24	-1	32*	-16
CCOCCCNS(=O)(=O)c1ccc2c(c1)OCCO2	0	-1	0	-1	-3
CCc1nc2ccc(C(=O)NCCN3CCNC3=O)cn2c1N(CCC(C)C)CCN(C)C	/	/	-7	/	-2
CN(CCC#N)C(=O)COC(=O)c1ccc(Cl)cc1O	1	-6	-2	47*	0
CC(C)CNC(=S)Nc1ccccc1F	-1	34*	-3	-3	-11
Cc1nnc(N2C(=O)c3cccc4c([N+](=O)[O-])ccc(c34)C2=O)s1	2	-2	4	-5	62*
Cc1ccccc1NC(=O)c1cnc2sc(N3CCCC3)nn2c1=O	-1	2	/	/	/
CCCCC(=O)Nc1ncc(S(=O)(=O)c2ccc([N+](=O)[O-])cc2)s1	4	4	?	-6	-8
CCOC(=O)N=S(N)(=O)c1ccc(Cl)cc1 (stereo not given)	0	31*	0	-13	-2
CCN(CC(=O)Nc1ccc(NC(C)=O)cc1)C(=O)c1c(C)nn(-c2ccc(F)cc2)c1Cl	/	/	2	/	0
N#CC1=C(SCC(=O)NC2CC2)NC(=O)C(C#N)C12CCCCC2 (stereo not given)	0	9	3	4	5
Cc1ccc(CN2CC(C(=O)O)CC2=O)cc1 (stereo not given)	1	30*	-1	14	-6
COc1cccc2cc(C(C)OC(=O)Nc3ccc(C)cc3)oc12 (stereo not given)	1	-8	3	32*	-21
O=C(Nc1ccccc1O)c1cc2cc(Br)ccc2oc1=O	-3	-4	1	-10	-9
CCOC(=O)c1[nH]c(C)c(CCC(=O)Nc2ccc(C(C)=O)cc2)c1C	0	-3	/	/	/
